Source: PubChem BioAssay
The list is not random: actives were taken first. Their share in the collection is about 5.7%.
Nrf2 inh: Nrf2 pathway inhibition; A549 ARE-Fluc reporter, luciferase luminescence, 18-24 h; AID 504444; 360,000 compounds, 2.1% hits; Potency, µM (titrated, usually from 46 µM), without a hit: at the top dose activity change, negative = inhibition, usual class: inhibitors; further: potency means the concentration at half of the fitted maximal effect; nearly all actives have a fitted effect of over 60% in size
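Nrf2 function is reported as luminescence of an ARE-controlled luciferase in A549 cells. Compounds were tested at several concentrations, and a CellTiter-Fluor read on the same wells flagged cytotoxicity.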
KB-3-1 cytotox: kills parental KB-3-1 adenocarcinoma cells | Potency, µM (doses to about 46.1 µM), actives largely listed as cytotoxic | KB-3-1 viability, CellTiter-Glo ATP luminescence, 72 h | AID 1347075 | 400,000 compounds, 1.4% hits; further: potency means the concentration at half of the fitted maximal effect; nearly all actives have a fitted effect of over 60% in size
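Here the drug-naive KB-3-1 line serves as comparator for MDR sub-line selectivity; cells received compound titrations, 72 h at 37 °C, then CellTiter-Glo readout.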
PI4K2A inh: inhibitors of human PI4K2A; Q9BTU6; activity change, negative = inhibition, % at 76.9 µM; 420,000 compounds, 0.13% hits; AID 1346378; purified PI4K2A, ADP-Glo luminescence, 1 h; hits give low values; in the data active means activity change below about -50%; inconclusive means mostly about -30% to -49%;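 further: -100% = wells without enzyme as full effect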
Target sequence (Q9BTU6 whole entry, looked up): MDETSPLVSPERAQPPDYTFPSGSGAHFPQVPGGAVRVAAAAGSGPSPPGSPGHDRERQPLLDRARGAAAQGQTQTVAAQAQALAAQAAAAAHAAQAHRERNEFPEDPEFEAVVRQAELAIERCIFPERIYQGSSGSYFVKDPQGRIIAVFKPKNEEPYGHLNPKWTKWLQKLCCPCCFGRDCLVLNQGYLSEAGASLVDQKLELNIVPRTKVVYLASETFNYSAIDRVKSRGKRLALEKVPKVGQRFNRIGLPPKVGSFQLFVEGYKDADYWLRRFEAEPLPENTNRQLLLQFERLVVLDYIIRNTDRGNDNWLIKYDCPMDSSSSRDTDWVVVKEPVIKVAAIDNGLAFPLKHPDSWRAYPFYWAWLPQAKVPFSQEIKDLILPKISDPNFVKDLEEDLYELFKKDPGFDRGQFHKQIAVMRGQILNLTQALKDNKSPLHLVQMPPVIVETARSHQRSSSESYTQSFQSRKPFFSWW
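PI4K2A activity was measured by ADP-Glo luminescence: enzyme (4 ug/mL stock) and phosphatidylinositol (1.2 mM stock) in Tris pH 7.5/MgCl2/EGTA/Triton X-100 buffer were reacted with ATP (300 microM stock) for one hour at ambient temperature.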
A549 viability: counter-screen for Nrf2 inhibitors: cytotoxicity in A549 cells; A549 ARE-Fluc cells, CellTiter-Fluor viability, 18-24 h; Potency, µM (series often up to 46 µM), for the others: at the top dose activity change, negative = cytotoxicity, hits mostly inhibitors; 390,000 compounds, 0.16% hits; AID 504648; further: potency means the concentration at half of the fitted maximal effect
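Cytotoxicity counterscreen: CellTiter-Fluor fluorescence was measured in A549 ARE_Fluc cells after 18-24 h of compound exposure in a concentration series. The subsequent BugLite luminescent read reports ARE-luciferase activity.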
KB-V1 cytotox: kills drug-selected multidrug resistant KB-V1 cells. KB-V1 MDR cells viability, CellTiter-Glo, 72 h. Potency, µM (doses to about 46.1 µM), actives largely listed as cytotoxic. 400,000 compounds, 3.4% hits. AID 1347076; further: potency means the concentration at half of the fitted maximal effect; nearly all actives have a fitted effect of over 60% in size
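KB-V1 cells (P-gp-expressing MDR subline of KB-3-1) in phenol-red-free DMEM with 10% FBS were exposed to library compounds over a concentration series for 72 h at 37 degrees C. Viability read by CellTiter-Glo luminescence; concentration-effect curves fitted after normalization.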
Giardia killer: Giardia lamblia killing; Giardia lamblia trophozoite viability; activity change, % at 7.66 µM, hits read low; 340,000 compounds, 0.15% hits; AID 540267; in the data active means activity change below about -80%; inconclusive means between about -30% and that limit;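 further: parasites exposed to compound for two days anaerobically before the ATP read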
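Luminescence from cellular ATP indicates surviving trophozoites (100 cells/well) following 48 hrs anaerobic compound treatment at 37 deg C; signal develops 15-30 min at room temperature.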
Starred values were filed as active, the others as inactive; i = inactive; ? = inconclusive; . = no result given. Unless noted, the call rests on the fitted dose curve; in most records, active means well fitted curve in the direction sought with a large enough effect; inconclusive means small, poorly fitted or top-dose-only effect, or another doubt; inactive means no such curve, though single readings can be large; an effect the other way counts as inactive or inconclusive. Unless noted, on the % scale 0 is the no-effect control and ±100 the full control effect.

SMILES	Nrf2 inh	KB-3-1 cytotox	PI4K2A inh	A549 viability	KB-V1 cytotox	Giardia killer
CCOC(=O)C1=C(c2ccccc2)NC(SCC(=O)Nc2ccccc2C)=C(C#N)C1c1ccco1 (stereo not drawn)	?	?	0	.	i	3
COc1ccc(NC(=O)c2c(NC(=O)C(F)(F)F)sc3c2CCCCC3)cc1	1.8µM*	i	2	?	i	.
CCCCCCSc1ccc([C@H]2N[C@@](Cc3ccccc3)(C(=O)OC)[C@H]3C(=O)N(C)C(=O)[C@@H]23)cc1	?	?	-3	-8%	16µM*	?
COc1ccc(N2CCN(C(=O)c3oc4ccccc4c3NC(=O)Cc3cccc(OC)c3)CC2)cc1	-10%	i	4	-2%	?	-9
Nc1c(Br)cc(/C=C2\C=Cc3ccccc32)cc1Br	.	i	.	.	i	.
CCCCn1c(SCC(=O)N2c3ccccc3CCc3ccccc32)nc2c1c(=O)n(C)c(=O)n2C	?	i	5	-1%	?	-5
CCOc1ncccc1C(=O)Nc1ccc(Cl)c(S(=O)(=O)N2CCCC2)c1	18µM*	?	6	-7%	?	-8
COC(=O)C[C@H]1c2cc(F)ccc2S(=O)(=O)N1Cc1ccccc1	8%	i	-60*	-1%	?	-24
O=C(NNC1=Nc2ccccc2SC1)c1ccc(Cl)cc1	10µM*	?	5	?	?	-4
CN(C)CCSc1nnc(-c2ccccc2)o1	16%	i	0	9%	i	16
Cc1ccc(Cl)cc1N1CCN(CCCNc2ncnc3onc(-c4ccc(F)cc4)c23)CC1	?	i	-1	?	i	.
COc1ccc(CCNS(=O)(=O)c2cccc(S(=O)(=O)N3CCCC3)c2)cc1OC	.	i	-6	11%	18µM*	7
COC(=O)[C@]12C[C@H](CC(=O)N3CCN(C(=O)C4CC4)CC3)C(=O)N(Cc3cccc4ccccc34)C1=C[C@H](COCc1ccccc1)O[C@@H]2C	.	.	-3	.	.	.
COC(=O)C(CN)CN1C(=O)c2ccccc2C1=O (stereo not drawn)	.	.	-2	.	.	.
CC(C)CNc1cccc2c1S(=O)(=O)N(Cc1cn(Cc3cccc(F)c3)nn1)Cc1ccccc1O2	.	.	0	.	.	.
CCN(CC)c1ccc(/C=C2\C=Cc3ccccc32)cc1	.	?	.	.	i	.
COc1cccc(Cn2cnc3c2c(=O)n(C)c(=O)n3C)c1	13µM*	.	2	-1%	.	.
C[C@@H]1[C@H](c2ccccc2)OCCS(=O)(=O)N1Cc1ccc(Cl)cc1	.	16µM*	.	.	12µM*	.
Cc1ccc(NC(=O)COC(=O)c2c(C)nn(-c3ccccc3)c2C)cc1	-17%	i	3	1%	i	5
CCc1cc(C(=O)OC)c(NC(=O)c2ccoc2C)s1	0%	i	5	8%	i	-14
CCOc1cc(C)c(S(=O)(=O)Nc2ccc3cn[nH]c3c2)cc1C	?	21µM*	0	-4%	?	-14
O=C(NC1CCCCN(Cc2cccc(Cl)c2)C1=O)c1ccc2ccccc2c1 (stereo not drawn)	.	.	-2	.	.	.
O=C(Nc1cccc(S(=O)(=O)N2CCCC2)c1)c1cc(-c2ccccn2)nc2ccccc12	9.2µM*	i	1	-1%	?	16
O=C(NC(=S)Nc1ccc(N2CCOCC2)cc1)c1ccco1	14%	i	-4	11%	16µM*	-27
Cc1ccc(CN(Cc2ccco2)C(=O)COc2ccc(C(C)C)cc2)cc1	18µM*	.	2	7%	.	.
CCCC(C(=O)NC1CCCC1)N(C(=O)Cn1nnc(-c2ccc(C)o2)n1)C1CCCC1 (stereo not drawn)	-14%	i	-5	-24%	4.1µM*	-11
CN(Cc1c(F)cccc1Cl)C(=O)c1cccc(S(=O)(=O)NCc2ccccc2)c1	-11%	i	2	0%	i	-1
